# Laboratory results taken from PubChem BioAssay (Tox21).
# Values without a mark were called inactive. Records with an inconclusive call do not appear. A call without a number means that no potency is given here. Calls of active or inactive are those of the source. Unless noted, calls follow the shape of the dose curve; as a rule, active = well fitted curve in the direction sought with a large enough effect in the repeat runs; inconclusive = weak or mixed curves; inactive = no such curve, though single readings can be large; an effect the other way counts as inactive or inconclusive. Non-standard residues stand in square brackets, D forms with d. Residues, ends and D or L forms follow the SMILES beside them. *: point of attachment. Sta = CC(C)C[C@H](N)[C@@H](O)CC(=O)O; Isovaleryl = CC(C)CC(=O)*
# Assays:
# [1] = qHTS assay to identify small molecule agonists of the TGF-beta/Smad signaling pathway (AID 1346859; active = well fitted activation curve with a large enough effect in the signal ratio in the repeat runs, not every such curve was filed as active; the % refers to the signal ratio; also: series mostly up to about 77 µM)
# Outline: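 Beta-lactamase reporter activity downstream of Smad binding elements was measured in stably transfected HEK 293T cells; compounds were incubated for 5 hr, substrate for 2 hr at room temperature.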
# [2] = target: Thyrotropin-releasing hormone receptor (Homo sapiens) (UniProt P34981); test: qHTS assay to identify small molecule antagonists of the thyrotropin-releasing hormone receptor (TRHR) signaling pathway (AID 1346877; active = well fitted inhibition curve with a large enough effect in the repeat runs, not every such curve was filed as active; also: series mostly up to about 51 µM)
# Outline: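 In this cell-based calcium flux format, HEK293 cells expressing TRHR received test compound for 5 min before the agonist TRH (1 nM final). Dye loading lasted 2 h at 37 °C.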
# [3] = target: Thyrotropin-releasing hormone receptor (Homo sapiens) (UniProt P34981); test: qHTS assay to identify small molecule agonists of the thyrotropin-releasing hormone receptor (TRHR) signaling pathway (AID 1346891; calls by dose curve; also: series mostly up to about 58 µM)
# Outline: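 Overnight-plated (18 h, 37 °C, 5% CO2) TRHR-Hek293 cells; 2 h calcium dye at 37 °C; compound in DMSO; 3-min kinetic fluorescence read.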
# [4] = Human pregnane X receptor (PXR) small molecule agonists, qHTS cell viability counter screen (AID 1346977); also: nearly all actives have a fitted effect of over 50% in size
# Outline: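 After a 5hr pre-incubation, PXR-Luc HepG2 cells received compounds plus positive control in DMSO and were kept 24hr at 37C. Cell viability was quantified by fluorescence from CellTiter-Fluor added for the final hour.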
# [5] = Caspase-3/7 induction in HepG2 cells by small molecules, qHTS assay (AID 1346978); also: nearly all actives have a fitted effect of over 15% in size
# Outline: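 Wild-type HepG2 cells (2,000/well) were settled 5 h at 37 C, 5% CO2, then exposed to compounds in DMSO for 17 h. Caspase-3/7 activity was read by luminescence 30 min after adding Caspase-Glo 3/7 reagent at room temperature.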
# [6] = Caspase-3/7 induction in CHO-K1 cells by small molecules, qHTS cell viability counter screen (AID 1346979); also: nearly all actives have a fitted effect of over 35% in size
# Outline: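 Multiplexed with Caspase-Glo 3/7 in CHO-K1 cells, this counter screen added CellTiter-Fluor after 16hr of compound exposure and recorded fluorescence 1hr later.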
# [7] = Caspase-3/7 induction in CHO-K1 cells by small molecules, qHTS assay (AID 1346980); also: nearly all actives have a fitted effect of over 15% in size
# Outline: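 Wild-type cells were seeded at 1,500 per well and settled 5 hr at 37 C, 5% CO2, then exposed to DMSO-dissolved compounds for 17 hr. Caspase-Glo 3/7 reagent was added, and luminescence was read after 30min at room temperature.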
# [8] = Caspase-3/7 induction in HepG2 cells by small molecules, qHTS cell viability counter screen (AID 1346981); also: series mostly up to about 92 µM; nearly all actives have a fitted effect of over 30% in size
# Outline: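 Counter screen for cytotoxicity: HepG2 exposed 16 hr to compounds, then CellTiter-Fluor viability signal (fluorescence, 1 hr reagent incubation).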
# [9] = target: Nuclear receptor subfamily 1 group I member 2 (Homo sapiens) (UniProt O75469); test: Human pregnane X receptor (PXR) small molecule agonists, qHTS assay (AID 1346982); also: nearly all actives have a fitted effect of over 35% in size; also: potency is read from the fitted curve at half-maximal effect
# Outline: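 Luminescence (ONE-Glo, 30 min RT) after 24 hr compound exposure of PXR-Luc HepG2 cells; cells rested 5 hr post-plating in 5% charcoal-stripped FBS medium.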
# [10] = target: Nuclear receptor subfamily 1 group I member 2 (Rattus norvegicus) (UniProt Q9R1A7); test: Rat pregnane X receptor (rPXR) activation by small molecules, qHTS assay (AID 1346983); conditions: rPXR luciferase reporter cells, One-Glo luminescence, 24 h; max activation: stronger effect = higher value; also: nearly all actives have a fitted effect of over 20% in size; also: potency is read from the fitted curve at half-maximal effect
# Outline: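 Cell-based rPXR luciferase reporter assay, 2,000 cells per well, rested 5hr at 37 C before compound addition in DMSO, then 24 hr at 37 C. One-Glo reagent was added and luminescence read after 30 min at room temperature.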
# Sequence of Nuclear receptor subfamily 1 group I member 2 (Rattus norvegicus) (Q9R1A7 whole entry, looked up): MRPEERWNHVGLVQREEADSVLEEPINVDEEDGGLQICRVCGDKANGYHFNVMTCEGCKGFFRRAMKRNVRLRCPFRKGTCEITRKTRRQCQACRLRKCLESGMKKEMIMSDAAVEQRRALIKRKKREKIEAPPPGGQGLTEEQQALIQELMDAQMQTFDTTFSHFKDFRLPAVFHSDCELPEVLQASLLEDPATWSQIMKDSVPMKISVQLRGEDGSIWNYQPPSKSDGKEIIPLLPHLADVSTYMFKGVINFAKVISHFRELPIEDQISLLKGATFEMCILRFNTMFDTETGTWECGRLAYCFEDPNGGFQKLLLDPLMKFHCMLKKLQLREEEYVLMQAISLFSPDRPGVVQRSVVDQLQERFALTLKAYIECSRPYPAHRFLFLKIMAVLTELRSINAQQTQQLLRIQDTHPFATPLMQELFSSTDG
# Sequence of Nuclear receptor subfamily 1 group I member 2 (Homo sapiens) (O75469 whole entry, looked up): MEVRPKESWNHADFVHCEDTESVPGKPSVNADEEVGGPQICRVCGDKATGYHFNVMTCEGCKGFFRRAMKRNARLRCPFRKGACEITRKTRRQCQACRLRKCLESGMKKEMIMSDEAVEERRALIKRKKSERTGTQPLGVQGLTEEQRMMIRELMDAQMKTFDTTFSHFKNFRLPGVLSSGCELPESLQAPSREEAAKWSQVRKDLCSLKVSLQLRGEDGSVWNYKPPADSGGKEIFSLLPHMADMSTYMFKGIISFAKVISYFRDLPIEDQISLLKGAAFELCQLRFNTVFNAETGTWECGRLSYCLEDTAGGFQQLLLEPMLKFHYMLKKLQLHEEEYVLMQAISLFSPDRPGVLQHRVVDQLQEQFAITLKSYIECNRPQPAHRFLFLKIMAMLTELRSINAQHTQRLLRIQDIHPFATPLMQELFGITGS
# Sequence of Thyrotropin-releasing hormone receptor (Homo sapiens) (P34981 whole entry, looked up): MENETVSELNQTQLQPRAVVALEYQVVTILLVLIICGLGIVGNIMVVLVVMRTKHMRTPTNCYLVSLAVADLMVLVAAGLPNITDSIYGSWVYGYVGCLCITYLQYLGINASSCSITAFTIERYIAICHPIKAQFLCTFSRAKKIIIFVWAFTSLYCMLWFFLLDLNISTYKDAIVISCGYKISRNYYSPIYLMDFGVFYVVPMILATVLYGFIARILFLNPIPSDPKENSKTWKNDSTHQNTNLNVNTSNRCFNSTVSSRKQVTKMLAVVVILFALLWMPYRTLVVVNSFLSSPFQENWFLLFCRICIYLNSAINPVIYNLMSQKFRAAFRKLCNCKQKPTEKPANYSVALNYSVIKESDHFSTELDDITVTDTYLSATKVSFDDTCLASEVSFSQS
smiles,measurement,setting,value
COc1cc(OC)cc(OC)c1,outcome,[1],inactive
same,outcome,[2],inactive
same,Potency,[3],inactive
same,outcome,[4],inactive
same,outcome,[5],inactive
same,Potency,[6],inactive
same,outcome,[7],inactive
same,outcome,[8],inactive
same,Potency,[9],inactive
same,max activation,[10],-1.98%
Cc1ccc(NC(N)=O)cc1,outcome,[1],inactive
same,outcome,[2],inactive
same,Potency,[3],inactive
same,outcome,[4],inactive
same,outcome,[5],inactive
same,Potency,[6],inactive
same,outcome,[8],inactive
same,Potency,[9],inactive
CCOC(=O)CN1CCCC1=O,outcome,[1],inactive
same,outcome,[2],inactive
same,Potency,[3],inactive
same,outcome,[4],inactive
same,outcome,[5],inactive
same,outcome,[7],inactive
same,outcome,[8],inactive
same,Potency,[9],inactive
COC(=O)c1c(C)cc(O)c(C)c1O,outcome,[1],inactive
same,outcome,[2],inactive
same,Potency,[3],inactive
same,outcome,[4],inactive
same,outcome,[5],inactive
same,outcome,[7],inactive
same,outcome,[8],inactive
same,Potency,[9],61.1 µM (active)
CNC(=O)c1c(I)c(NC(C)=O)c(I)c(C(=O)O)c1I,outcome,[1],inactive
same,outcome,[2],inactive
same,Potency,[3],inactive
same,outcome,[4],inactive
same,outcome,[5],inactive
same,outcome,[7],inactive
same,outcome,[8],inactive
same,Potency,[9],inactive
CC[N+](C)(CC)CC,outcome,[1],inactive
same,outcome,[2],inactive
same,Potency,[3],inactive
same,outcome,[4],inactive
same,outcome,[5],inactive
same,outcome,[7],inactive
same,outcome,[8],inactive
same,Potency,[9],inactive
N=C(N)N1CCc2ccccc2C1,activation,[1],-1.64% [at 6.97 µM]
same,"activity, negative = inhibition",[2],4% [at 4.65 µM]
same,activation,[3],0.0364% [at 5.23 µM]
same,"activity change, negative = cytotoxicity",[4],4.15% [at 8.39 µM]
same,caspase activation,[5],-1.31% [at 8.39 µM]
same,"activity change, negative = cytotoxicity",[6],6.67% [at 8.39 µM]
same,caspase-3/7 activation,[7],-0.384% [at 8.39 µM]
same,"activity change, negative = cytotoxicity",[8],3.77% [at 8.39 µM]
same,activation,[9],-6.7% [at 8.39 µM]
same,max activation,[10],-0.056%
NCC1CCC(C(=O)Oc2ccc(CCC(=O)O)cc2)CC1 (stereo not given),outcome,[1],inactive
same,outcome,[2],inactive
same,Potency,[3],inactive
same,outcome,[4],inactive
same,outcome,[5],inactive
same,Potency,[6],inactive
same,outcome,[8],inactive
same,Potency,[9],inactive
same,max activation,[10],-5.61%
COc1cc2nc(N3CCN(C(=O)C4CCCO4)CC3)nc(N)c2cc1OC (stereo not given),outcome,[1],inactive
same,outcome,[2],inactive
same,Potency,[3],inactive
same,outcome,[4],inactive
same,outcome,[5],inactive
same,Potency,[6],inactive
same,outcome,[7],inactive
same,outcome,[8],inactive
same,max activation,[10],0.468%
CCCCN(CCCC)CCCCCCN(CCCC)CCCC,outcome,[1],inactive
same,outcome,[2],inactive
same,Potency,[3],inactive
same,outcome,[4],inactive
same,outcome,[5],inactive
same,outcome,[7],inactive
same,outcome,[8],inactive
same,Potency,[9],inactive
CCC(C)c1nccnc1OC (stereo not given),outcome,[1],inactive
same,outcome,[2],inactive
same,Potency,[3],inactive
same,outcome,[4],inactive
same,outcome,[5],inactive
same,outcome,[7],inactive
same,outcome,[8],inactive
same,Potency,[9],inactive
Cc1ccc2ccccc2n1,outcome,[1],inactive
same,outcome,[2],inactive
same,Potency,[3],inactive
same,outcome,[4],inactive
same,outcome,[5],inactive
same,Potency,[6],inactive
same,outcome,[8],inactive
same,Potency,[9],inactive
CC(C)CC(=O)N[C@H](C(=O)N[C@H](C(=O)N[C@@H](CC(C)C)[C@@H](O)CC(=O)N[C@@H](C)C(=O)N[C@@H](CC(C)C)[C@@H](O)CC(=O)O)C(C)C)C(C)C (Isovaleryl-VV[Sta]A[Sta]-OH),outcome,[1],inactive
same,outcome,[2],inactive
same,Potency,[3],inactive
same,outcome,[4],inactive
same,outcome,[5],inactive
same,Potency,[6],inactive
same,outcome,[7],inactive
same,outcome,[8],inactive
same,Potency,[9],inactive
same,max activation,[10],-4.42%
O=C(O)CCCCCCCCCC(=O)O,outcome,[1],inactive
same,outcome,[2],inactive
same,Potency,[3],inactive
same,outcome,[4],inactive
same,outcome,[5],inactive
same,Potency,[6],inactive
same,outcome,[8],inactive
CCCCCC(CC)OC(=O)CCCOc1ccc(Cl)cc1Cl (stereo not given),outcome,[1],inactive
same,outcome,[2],inactive
same,Potency,[3],inactive
same,outcome,[4],inactive
same,outcome,[5],inactive
same,Potency,[6],inactive
same,outcome,[7],inactive
same,Potency,[9],inactive
C[C@]12C=CC(=O)C=C1[C@@H](F)C[C@@H]1[C@@H]2[C@@H](O)C[C@@]2(C)[C@H]1CC[C@]2(O)C(=O)CO,outcome,[1],inactive
same,outcome,[2],inactive
same,Potency,[3],inactive
same,outcome,[4],inactive
same,outcome,[5],inactive
same,Potency,[6],inactive
same,outcome,[7],inactive
same,outcome,[8],inactive
same,Potency,[9],inactive
same,Potency,[10],12.6 µM (active)
CC(=O)c1c(C)cc(C(C)(C)C)cc1C,outcome,[1],inactive
same,outcome,[2],inactive
same,Potency,[3],inactive
same,outcome,[4],inactive
same,outcome,[5],inactive
same,outcome,[7],inactive
same,outcome,[8],inactive
CN1CCN(C(=O)C2CCCCC2)CC1,outcome,[1],inactive
same,outcome,[2],inactive
same,Potency,[3],inactive
same,outcome,[4],inactive
same,outcome,[5],inactive
same,Potency,[6],inactive
same,outcome,[8],inactive
same,Potency,[9],inactive
same,max activation,[10],-9.64%
O=C(O)/C=C(\CC(=O)O)C(=O)O,outcome,[1],inactive
same,outcome,[2],inactive
same,Potency,[3],inactive
same,outcome,[4],inactive
same,outcome,[5],inactive
same,outcome,[7],inactive
same,outcome,[8],inactive
same,Potency,[9],inactive
NNC(=O)OCc1ccccc1,outcome,[1],inactive
same,outcome,[2],inactive
same,Potency,[3],inactive
same,outcome,[4],inactive
same,outcome,[5],inactive
same,outcome,[7],inactive
same,outcome,[8],inactive
same,Potency,[9],54.5 µM (active)
CN(C)c1cc(NC(=O)CNC(C)(C)C)c(O)c2c1C[C@H]1C[C@H]3[C@H](N(C)C)C(=O)C(C(N)=O)=C(O)[C@@]3(O)C(=O)C1=C2O,outcome,[1],inactive
same,outcome,[2],inactive
same,Potency,[3],inactive
same,outcome,[4],inactive
same,outcome,[5],inactive
same,Potency,[6],inactive
same,outcome,[8],inactive
same,Potency,[9],inactive
C=CCN1CCc2nc(N)sc2CC1,outcome,[1],inactive
same,outcome,[2],inactive
same,Potency,[3],inactive
same,outcome,[4],inactive
same,outcome,[5],inactive
same,Potency,[6],inactive
same,outcome,[7],inactive
same,outcome,[8],inactive
same,Potency,[9],inactive
same,max activation,[10],-4.96%
Cc1ccc(S(=O)(=O)NC(=O)NN2CC3CCCC3C2)cc1 (stereo not given),outcome,[1],inactive
same,outcome,[2],inactive
same,Potency,[3],inactive
same,outcome,[4],inactive
same,outcome,[5],inactive
same,Potency,[6],inactive
same,outcome,[7],inactive
same,outcome,[8],inactive
same,Potency,[9],inactive
same,max activation,[10],1.11%
C[C@@H](CN1CC(=O)NC(=O)C1)N1CC(=O)NC(=O)C1,outcome,[1],inactive
same,outcome,[2],inactive
same,Potency,[3],inactive
same,outcome,[4],inactive
same,outcome,[5],inactive
same,Potency,[6],inactive
same,outcome,[7],inactive
same,outcome,[8],inactive
same,Potency,[9],inactive
same,max activation,[10],-0.624%
CC(C)c1cc(C(C)C)cc(C(C)C)c1,outcome,[1],inactive
same,outcome,[2],inactive
same,Potency,[3],inactive
same,outcome,[4],inactive
same,outcome,[5],inactive
same,Potency,[6],inactive
same,outcome,[8],inactive
same,Potency,[9],inactive
